Activity (protection/inhibition) data for 3 compounds are collected here from PubChem BioAssay AID651871 (Sanford-Burnham Center for Chemical Genomics, 2012).

Structures are written as SMILES. Values joined by “and” are separate entries in the source; they are usually repeats but may differ in a detail not shown here. Equal entries are not always repeated.

The test system of this assay is H9c2. Nature of the assay: cardiomyocyte survival under oxidative or metabolic stress – cell-based, panel, H9c2 and HL-1, ATP luminescence, set 2, SAR follow-up (AID 651871).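 Further: cells exposed to stressor for 2 h before ATP readout; reference of the scale not given here.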 The note with it: H9c2/HL-1 cardiomyocytes, 2-deoxyglucose stress, with 2-deoxyglucose; run 8, at 79 µM (top of the series).
In the case of `CCOC(=O)c1cccc(NC(=O)CNC(=O)c2cc(-c3cc(OC)c(OC)c(OC)c3)nc3ccccc23)c1`, the activity (protection/inhibition) worked out at 92.9%. The result for `COc1ccc2nc(-c3cc(OC)c(OC)c(OC)c3)cc(C(=O)NCC(=O)Nc3ccc(C(C)=O)cc3)c2c1` reads 83.5%; that for `COc1ccc2c(c1OC)C(=O)N1c3ccccc3C(=O)N(Cc3cccc(Cl)c3Cl)C21` (stereo not drawn), 89.8% and 74.3% and -3.43%.
